In the supplement of paper PMC6522484 one finds cell viability data, which are given here for 40 molecules.

Where “and” joins values, the source holds several entries; their conditions need not be identical. Identical values can stand only once. ± gives the standard deviation of the averaged measurements.

For the first assay, the system named is DLD1. In words: cell viability (CellTiter-Glo) relative to plate median (fraction of plate median); higher = more viable cells. As to conditions: 5 µM; treatment time 24 h; reporter: 7TFP. The gist of the method: (§1)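 Each entry is a luminescence signal normalised to the plate median, averaged over independent replicates. The replicate count was two, and the cells were colorectal cancer lines with stable lentiviral TCF/Wnt firefly luciferase reporters exposed to library compounds at a final 5 µM for 24 h. Firefly luciferase and CellTiterGlo were measured on parallel plates.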
(ATP-based viability assays read luminescence as a measure of living cells.)
`O=C(c1ccc(OCCN2CCCCC2)cc1)c1c(-c2ccc(O)cc2)sc2cc(O)ccc12` came in with a cell viability of 0.933.

`OCC(O)C(O)C(O)CO` (stereo not given): the cell viability was 0.921 and 1.07.

Take `COc1cc2c(cc1OC)[C@@H]1Cc3ccc(OC)c(OC)c3CN1CC2`: the cell viability was determined as 0.97 ± 0.085.

Take `NCCCCNCCCN`: the cell viability was found to be 0.936 ± 0.011.

With `COc1cc(C)c2c(c1C=O)Oc1c(c(C)c(O)c3c1C(O)OC3=O)OC2=O` (stereo not given), the cell viability stood at 0.951 ± 0.015.

`COc1ccc(-c2cc(=O)c3c(O)cc(O)cc3o2)cc1` yielded a cell viability of 1.03 ± 0.08.

For `C[C@]12C=CC(=O)C=C1CC[C@H]1[C@@H]3C[C@@H](O)[C@](O)(C(=O)CO)[C@@]3(C)C[C@H](O)[C@@]12F`, the cell viability is 0.999 ± 0.086.

In turn, `COC(=O)Nc1nc2cc([S+]([O-])c3ccccc3)ccc2[nH]1` (stereo not given) yielded a cell viability of 0.921 ± 0.093.

`C=C1CCC2C(CC2(C)C)C(=C)CC/C1=N/O` (stereo not given) showed a cell viability of 1.03 ± 0.035.

`CC(=O)O[C@H]1CC[C@]2(C)[C@H]3CC=C4[C@@H]5CC(C)(C)CC[C@]5(C)CC[C@@]4(C)[C@]3(C)CC[C@H]2C1(C)C` [beta-AMYRIN ACETATE] yielded a cell viability of 0.982 ± 0.054.

`CN(C(=O)C(Cl)Cl)c1ccc(OC(=O)c2ccco2)cc1` registered a cell viability of 0.95 ± 0.0014.

`CC1CC2C3CCC4=CC(=O)C=CC4(C)C3(F)C(O)CC2(C)C1C(=O)CO` (stereo not given) registered a cell viability of 0.954 ± 0.033.

The molecule `CC(=O)O[C@H]1CC[C@]2(C)C3=CC(=O)[C@@]4(C)C(C[C@@H]5OC6(OCC(C)CC6Br)[C@@H](C)[C@@H]54)C3CC[C@H]2C1` (stereo partly drawn) [3beta-ACETOXY-23-BROMO-ISOALLOSPIROST-9 (11)-ENE-12-ONE] yielded a cell viability of 1.04 ± 0.042.

`CO[C@@H]1[C@H](O)[C@@H](C)O[C@@H](OC[C@H]2[C@@H]3O[C@H]3/C=C/C(=O)[C@@](C)(O)C[C@H](C)[C@H](O[C@@H]3O[C@H](C)C[C@H](OC)[C@H]3O)[C@@H](C)/C=C/C(=O)O[C@@H]2C)[C@@H]1OC` [Chalcomycin] displayed a cell viability of 1.04 ± 0.083.

On to `CC(C)COCC(CN(Cc1ccccc1)c1ccccc1)N1CCCC1` (stereo not given), for which the cell viability was 1.06 ± 0.088.

Consider `COc1cccc2c(C)cc(=O)[nH]c12`, for which the cell viability came out at 1.05 ± 0.15.

`CC1(C)CCC[C@]2(C)[C@@H]3[C@H]1[C@@H](O)[C@@]2(C)C[C@H]3O`: the cell viability is 1.005 ± 0.0071.

The molecule `O=c1ccc2ccccc2o1` showed a cell viability of 0.985 ± 0.11.

Regarding `CCC[C@H](N[C@@H](C)C(=O)N1[C@H](C(=O)O)C[C@@H]2CCCC[C@@H]21)C(=O)OCC`, the cell viability was 1.03 ± 0.05.

Consider `O=c1cc(-c2ccccc2)oc2cc(O)cc(O)c12`, for which the cell viability is 1.01.

Regarding `NC[C@H]1CC[C@H](C(=O)O)CC1`, the cell viability worked out at 0.995 ± 0.022.

For `CCC1(c2ccccc2)C(=O)NCNC1=O`, the cell viability was 1.02 ± 0.029.

As to `Oc1c(Br)cc(Br)c2cccnc12`, the cell viability was 1.02 ± 0.021.

`Cc1cnc(NC(=O)C2=C(O)c3ccccc3S(=O)(=O)N2C)s1` registered a cell viability of 1.01 ± 0.04.

With `COC1=CC(=O)c2c(O)c3c(c(O)c2C1=O)OC1(Oc2c(cc4cc(C)oc(=O)c4c2O)C2OC21)C3O` (stereo not given) [Griseorhodin A], the cell viability was 1.09 ± 0.11.

`N/C(=N\C(=O)c1nc(Cl)c(N)nc1N)NCc1ccccc1`: the cell viability is 0.986 ± 0.035.

As for `NCc1ccc(S(N)(=O)=O)cc1`, the cell viability worked out at 0.962 ± 0.023.

`O=c1cc(-c2ccccc2)oc2cc(O)c(O)cc12` had a cell viability of 1.04 ± 0.14.

For `CC(=O)Oc1cccc(O)c1`, the cell viability is 1.01 ± 0.095.

Take `CC(C)=CC1C(C(=O)O)C1(C)C` (stereo not given): the cell viability turned out to be 1 ± 0.037.

With `OCCOCCN1CCN(C2=Nc3ccccc3Sc3ccccc32)CC1`, the cell viability is 1.05 ± 0.094.

As for `Nc1nc(/C(=C/CC(=O)O)C(=O)N[C@@H]2C(=O)N3C(C(=O)O)=CCS[C@H]23)cs1`, the cell viability stood at 0.988 ± 0.06.

`CN1CCCC(n2nc(Cc3ccc(Cl)cc3)c3ccccc3c2=O)CC1` (stereo not given): the cell viability is 1.01 ± 0.021.

For the molecule `O=c1c(O)cccc2cc(O)c(O)c(O)c12`, the cell viability was determined as 1.06 ± 0.057.

Consider `Oc1ccc([C@H]2Oc3cc(O)cc(O)c3C[C@H]2O)cc1`, for which the cell viability was 1.045 ± 0.0071.

In turn, `CCOC(=O)c1ccc(O)cc1` yielded a cell viability of 0.925 ± 0.019.

Take `C[C@@H]1C(=O)O[C@H]2C[C@@]34[C@H]5C[C@@H](C(C)(C)C)[C@]36[C@@H](OC(=O)[C@@H]6O)O[C@@]4(C(=O)O5)[C@]21O`: the cell viability came out at 1.07 ± 0.021.

Molecule `COc1ccc(-c2coc3cc(OC)cc(OC)c3c2=O)cc1` had a cell viability of 1.03 ± 0.086.

In turn, `C[C@H]1C[C@@H]2[C@H]([C@@H](O)C[C@@]3(C)[C@H]2CC[C@]3(O)C(=O)CO)[C@@]2(C)C=CC(=O)C=C12` gave a cell viability of 1.01 ± 0.029.

`COC(=O)Nc1nc2cc(C(=O)c3ccccc3)ccc2[nH]1` displayed a cell viability of 0.884 ± 0.069.

In a further assay the test system is HCT116. The description is as above. As to conditions: 5 µM; treatment time 24 h; reporter: TCF4/Wnt. The gist of the method:
as §1
With `O=C(c1ccc(OCCN2CCCCC2)cc1)c1c(-c2ccc(O)cc2)sc2cc(O)ccc12`, the cell viability is 1.01 ± 0.1.

As to `OCC(O)C(O)C(O)CO` (stereo not given), the cell viability is 0.918 and 1.01.

`COc1cc2c(cc1OC)[C@@H]1Cc3ccc(OC)c(OC)c3CN1CC2`: the cell viability worked out at 0.941 ± 0.038.

The molecule `NCCCCNCCCN` gave a cell viability of 1.03.

`COc1cc(C)c2c(c1C=O)Oc1c(c(C)c(O)c3c1C(O)OC3=O)OC2=O` (stereo not given) displayed a cell viability of 0.956 ± 0.028.

`COc1ccc(-c2cc(=O)c3c(O)cc(O)cc3o2)cc1` returned a cell viability of 0.935 ± 0.019.

`C[C@]12C=CC(=O)C=C1CC[C@H]1[C@@H]3C[C@@H](O)[C@](O)(C(=O)CO)[C@@]3(C)C[C@H](O)[C@@]12F` displayed a cell viability of 1.01 ± 0.047.

In turn, `COC(=O)Nc1nc2cc([S+]([O-])c3ccccc3)ccc2[nH]1` (stereo not given) showed a cell viability of 0.869 ± 0.054.

For `C=C1CCC2C(CC2(C)C)C(=C)CC/C1=N/O` (stereo not given), the cell viability was determined as 1.02 ± 0.11.

In the case of `CC(=O)O[C@H]1CC[C@]2(C)[C@H]3CC=C4[C@@H]5CC(C)(C)CC[C@]5(C)CC[C@@]4(C)[C@]3(C)CC[C@H]2C1(C)C` [beta-AMYRIN ACETATE], the cell viability was 0.965 ± 0.025.

Consider `CN(C(=O)C(Cl)Cl)c1ccc(OC(=O)c2ccco2)cc1`, for which the cell viability was found to be 0.879 ± 0.2.

`CC1CC2C3CCC4=CC(=O)C=CC4(C)C3(F)C(O)CC2(C)C1C(=O)CO` (stereo not given) showed a cell viability of 0.895 ± 0.043.

The molecule `CC(=O)O[C@H]1CC[C@]2(C)C3=CC(=O)[C@@]4(C)C(C[C@@H]5OC6(OCC(C)CC6Br)[C@@H](C)[C@@H]54)C3CC[C@H]2C1` (stereo partly drawn) [3beta-ACETOXY-23-BROMO-ISOALLOSPIROST-9 (11)-ENE-12-ONE] yielded a cell viability of 1.11 ± 0.092.

In the case of `CO[C@@H]1[C@H](O)[C@@H](C)O[C@@H](OC[C@H]2[C@@H]3O[C@H]3/C=C/C(=O)[C@@](C)(O)C[C@H](C)[C@H](O[C@@H]3O[C@H](C)C[C@H](OC)[C@H]3O)[C@@H](C)/C=C/C(=O)O[C@@H]2C)[C@@H]1OC` [Chalcomycin], the cell viability was 1.1 ± 0.071.

Take `CC(C)COCC(CN(Cc1ccccc1)c1ccccc1)N1CCCC1` (stereo not given): the cell viability came to 1 ± 0.064.

`COc1cccc2c(C)cc(=O)[nH]c12` yielded a cell viability of 1.07 ± 0.11.

`CC1(C)CCC[C@]2(C)[C@@H]3[C@H]1[C@@H](O)[C@@]2(C)C[C@H]3O` came in with a cell viability of 0.991 ± 0.11.

As to `O=c1ccc2ccccc2o1`, the cell viability is 1.01 ± 0.029.

In turn, `CCC[C@H](N[C@@H](C)C(=O)N1[C@H](C(=O)O)C[C@@H]2CCCC[C@@H]21)C(=O)OCC` returned a cell viability of 1.08 ± 0.035.

The molecule `O=c1cc(-c2ccccc2)oc2cc(O)cc(O)c12` showed a cell viability of 1.02 ± 0.035.

`NC[C@H]1CC[C@H](C(=O)O)CC1` came in with a cell viability of 1.025 ± 0.0071.

Consider `CCC1(c2ccccc2)C(=O)NCNC1=O`, for which the cell viability is 0.994 ± 0.15.

Turning to `Oc1c(Br)cc(Br)c2cccnc12`, the cell viability came to 1.07 ± 0.071.

`Cc1cnc(NC(=O)C2=C(O)c3ccccc3S(=O)(=O)N2C)s1` displayed a cell viability of 1.05 ± 0.078.

`COC1=CC(=O)c2c(O)c3c(c(O)c2C1=O)OC1(Oc2c(cc4cc(C)oc(=O)c4c2O)C2OC21)C3O` (stereo not given) [Griseorhodin A] showed a cell viability of 1.01 ± 0.04.

With `N/C(=N\C(=O)c1nc(Cl)c(N)nc1N)NCc1ccccc1`, the cell viability amounted to 0.969 ± 0.17.

With `NCc1ccc(S(N)(=O)=O)cc1`, the cell viability worked out at 1 ± 0.069.

In turn, `O=c1cc(-c2ccccc2)oc2cc(O)c(O)cc12` displayed a cell viability of 0.986 ± 0.063.

`CC(=O)Oc1cccc(O)c1` showed a cell viability of 1.06 ± 0.042.

Turning to `CC(C)=CC1C(C(=O)O)C1(C)C` (stereo not given), the cell viability is 0.98 ± 0.057.

As to `OCCOCCN1CCN(C2=Nc3ccccc3Sc3ccccc32)CC1`, the cell viability worked out at 1 ± 0.15.

For `Nc1nc(/C(=C/CC(=O)O)C(=O)N[C@@H]2C(=O)N3C(C(=O)O)=CCS[C@H]23)cs1`, the cell viability stood at 1.03 ± 0.021.

In turn, `CN1CCCC(n2nc(Cc3ccc(Cl)cc3)c3ccccc3c2=O)CC1` (stereo not given) showed a cell viability of 1.015 ± 0.0071.

Turning to `O=c1c(O)cccc2cc(O)c(O)c(O)c12`, the cell viability stood at 0.914 ± 0.056.

In turn, `Oc1ccc([C@H]2Oc3cc(O)cc(O)c3C[C@H]2O)cc1` gave a cell viability of 1.01 ± 0.14.

Consider `CCOC(=O)c1ccc(O)cc1`, for which the cell viability was found to be 0.89 ± 0.056.

`C[C@@H]1C(=O)O[C@H]2C[C@@]34[C@H]5C[C@@H](C(C)(C)C)[C@]36[C@@H](OC(=O)[C@@H]6O)O[C@@]4(C(=O)O5)[C@]21O` came in with a cell viability of 1.11 ± 0.064.

The molecule `COc1ccc(-c2coc3cc(OC)cc(OC)c3c2=O)cc1` yielded a cell viability of 1.04.

`C[C@H]1C[C@@H]2[C@H]([C@@H](O)C[C@@]3(C)[C@H]2CC[C@]3(O)C(=O)CO)[C@@]2(C)C=CC(=O)C=C12` yielded a cell viability of 1.02 ± 0.056.

`COC(=O)Nc1nc2cc(C(=O)c3ccccc3)ccc2[nH]1` had a cell viability of 0.801 ± 0.1.
